# The list is not random: actives were taken first. Their share in the collection is about 2.2%.
# Rce1 inhib = inhibitors of yeast Ras-converting enzyme; yeast membranes, quenched prenylated peptide cleavage fluorescence; calls only; Q03530; actives 0.27% (n = 290,000);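 active = fall in fluorescence gain of 50% or more versus controls, with final raw signal at or below 3038400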
# M18AAP inhibitor = blocks P. falciparum M18 aspartyl aminopeptidase | recombinant PfM18AAP, H-Glu-NHMec fluorogenic cleavage | inhibition, % at 7.35 µM | actives 1.2% (n = 290,000);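 active = inhibition above the campaign mean inhibition over all tested compounds plus 3 SD, cut at about 28% in these data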
# PLC-gamma1 inh = PLC-gamma1 (human) inhibition, primary screen. P19174. purified PLC-gamma1, fluorogenic substrate, fluorescence. inhibition, % at 12.2 µM. actives 0.84% (n = 370,000). AID 720700
# PLC-beta3 inh = blocks human PLC-beta3 enzyme activity; inhibition, % at 12.2 µM; Purified PLC-beta3, fluorogenic substrate, fluorescence; actives 0.18% (n = 370,000); in the data active = inhibition above about 11%
# GC-B act = GC-B (human) receptor activation | HEK293-GC-B cells, CNP EC30, cGMP TR-FRET; 0% at EC30 CNP, 100% saturating CNP | activation, % at 10 µM | actives 0.11% (n = 370,000) | AID 1920062;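 active = activation at 10 µM reaching about 35% in either raw or pattern-adjusted values, limit read from the data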
# NPR1 activator = GC-A (human) enzyme activation; P16066; activation, % at 10 µM; actives 0.14% (n = 370,000); HEK293 GC-A cells, cGMP TR-FRET, EC30 ANP; 0% at EC30 ANP, 100% saturating ANP; AID 1671463; in the data active = activation above about 40%
# PLCgamma1 ctr = counter-screen for PLC-beta3 inhibitors: inhibitors of human PLC-gamma1; shares compounds with PLC-gamma1 inh; purified PLC-gamma1, fluorogenic substrate, fluorescence; inhibition, % at 12.3 µM; actives 3.1% (n = 3,300); AID 743258
# PLCbeta3 conf = human PLC-beta3 inhibition, confirmation. actives 1% (n = 3,300). inhibition, % at 12.3 µM. AID 743261. shares compounds with PLC-gamma1 inh. purified PLC-beta3, fluorogenic substrate fluorescence; in the data active = inhibition above about 11%
# Numbers stand for hits; 0 = inactive; - = no result shown. Rule as the data show it, unless noted: active = inhibition above about 9.5%; inactive = the rest.
SMILES,Rce1 inhib,M18AAP inhibitor,PLC-gamma1 inh,PLC-beta3 inh,GC-B act,NPR1 activator,PLCgamma1 ctr,PLCbeta3 conf
Cc1ccc(Nc2n[nH]c(C)c2[N+](=O)[O-])cc1,0,0,0,0,0,0,-,-
O/N=C(/c1ccccc1)c1cc2cc(Br)cc(Br)c2o1,0,0,12,0,0,0,0,0
Nc1ncnc2c1ncn2[C@@H]1O[C@H](COP(=O)(O)OP(=O)(O)OP(=O)(O)O)[C@@H](O)[C@H]1O,-,-,40,0,0,0,54,0
Cc1ccc(CN2CCC[C@]3(N[C@H](c4ccc(C)cc4)[C@@H]4C(=O)N(Cc5ccccc5)C(=O)[C@@H]43)C2=O)cc1,-,-,9.9,0,0,0,0,0
CC(C)(C)c1ccc(/C=N/NC(=S)NC2CCCCC2)cc1,0,0,11,0,0,0,0,0
O=c1cc(-c2c(O)c3ccccc3n(Cc3ccccc3)c2=O)[nH][nH]1,0,0,0,0,0,0,-,-
O=S(=O)(c1ccc(Cl)s1)N1CCC(c2nc3ccccc3o2)CC1,-,-,0,0,0,0,-,-
Cc1[nH]nc(Nc2ccc(C(C)C)cc2)c1[N+](=O)[O-],0,0,11,0,0,0,0,0
CC(C)COC(=O)Nc1ccc(C(=O)O)cc1,0,0,0,13,0,0,0,0
O=C(/C=C/c1ccco1)NC(=S)Nc1ccc(C(=O)O)cc1,0,29.0,25.6,0,0,0,16.9,0
CC1CCN(S(=O)(=O)c2ccc3c(c2)N(CC(=O)NCCCN2C(C)CCCC2C)C(=O)CO3)CC1 (stereo not drawn),0,0,11,0,0,0,0,0
O=C(CNCCC1=CCCCC1)Nc1ccccc1N1CCCCC1,0,0,12,0,0,0,0,0
COc1ccc(-c2ccc(S(=O)(=O)n3nc(OC(=O)c4cccs4)cc3N)cc2)cc1,0,0,0,0,0,0,-,-
COc1ccccc1C(=O)NC(=O)COc1ccc([N+](=O)[O-])cc1,0,-,9.8,0,0,0,0,0
O=C1CN(C(=O)NCC(=O)N[C@H](C(=O)O)c2ccccc2)c2ccccc2N1,0,0,0,0,0,0,-,-
Cc1ccc(N=c2ssnc2Cl)cc1,0,0,0,0,0,0,-,-
CC(C)=CCN1C(=O)[C@]2(OCCC=C[C@H]2C)c2c(Br)cccc21,-,-,0,0,0,0,-,-
COc1ccc(-n2c(SCC(=O)Nc3ccc(S(=O)(=O)Nc4nccs4)cc3)nnc2-c2ccco2)cc1,-,-,0,0,0,0,-,-
CCN(CC)C(=O)CC[C@@H]1CC[C@]2(CCCN(S(C)(=O)=O)C2)O1,-,-,0,0,0,0,-,-
CN1CCN(c2ccc(CNC[C@H]3O[C@@H](n4cnc5c(=O)[nH]c(N)nc54)[C@H](O)[C@@H]3O)c(F)c2)CC1,-,-,9.8,0,0,0,0,0
CCN(C[C@@H]1[C@@H](c2ccccc2)[C@H](CO)N1S(C)(=O)=O)C(=O)C1CCC1,-,-,0,0,0,0,-,-
Cc1cccc(-c2noc(-c3ccc4c(c3)OCO4)n2)c1,0,0,0,0,0,0,-,-
CCCC(=O)Nc1ccc(C(=O)NN=C(C2CC2)C2CC2)cc1,0,0,0,0,0,0,-,-
COc1ccc(Cc2nnc(SCC(=O)Nc3ccc(C)cc3)n(N)c2=O)cc1,0,-,10,0,0,0,0,0
Cc1ccc(CN2CCC[C@]3(N[C@H](c4ccccc4)[C@@H]4C(=O)N(Cc5ccccc5)C(=O)[C@@H]43)C2=O)cc1,-,-,0,0,0,0,-,-
SMILES,Rce1 inhib,M18AAP inhibitor,PLC-gamma1 inh,PLC-beta3 inh,GC-B act,NPR1 activator,PLCgamma1 ctr,PLCbeta3 conf
COc1ccc(C(=O)CN2C(=O)C(C)(C)Oc3ccc(C(=O)N4CCCCCC4)cc32)cc1,0,0,0,23,0,0,0,0
C(=N\Nc1ncnc2sc3c(c12)CCC3)/c1cccs1,0,0,0,0,0,0,-,-
Cc1cccc(NC(=O)N2CCC(N(C)CCC(C)C)CC2)c1,-,-,0,0,0,0,-,-
CCN(CC(=O)Nc1cc(Cl)ccc1C)C(=O)C1CC1,-,-,14,0,0,0,0,0
CC(=O)NC(=S)Nc1ccc(NC(=S)NC(=O)/C=C/c2ccco2)cc1,0,0,0,0,0,0,-,-
Cc1ccc2c(c1)N(CCC(=O)NC1CC1)C(=O)C(C)O2 (stereo not drawn),0,0,0,12,0,0,0,0
CCN(CC)S(=O)(=O)c1ccc(N=Nc2c(C)[nH]n(C(N)=S)c2=O)cc1,0,0,10.5,0,0,0,0,0
CCCC[C@H](C(=O)N(C)c1cccc(OC)c1)[C@@H](O)c1ccc2ccccc2c1,-,-,0,0,0,0,-,-
CCCN(CC1CC1)S(=O)(=O)c1ccc(S(N)(=O)=O)cc1,0,0,12,0,0,0,0,0
COc1ccc(C(=O)N2CCC(C(=O)Nc3ccc4c(c3)OCCO4)CC2)cc1,0,0,0,12,0,0,0,0
CN(C)CC(=O)N[C@@H]1C[C@@H]2O[C@@H](CO)CC[C@@H]2O[C@@H]1CCc1ccc(C2=CCCCC2)cc1,-,-,0,0,0,0,-,-
CC/C(Cc1ccccc1)=N/NC(=O)CNC(=O)c1ccc(Cl)cc1Cl,0,0,11,0,0,0,0,0
Cc1ccc(S(=O)(=O)N2CCOCC2)cc1NC(=O)c1cc2c(s1)CCC2,0,0,10,0,0,0,0,0
CCC/C(O)=C1\C(=O)CCCC1=NCCc1ccc(OCC)c(OCC)c1,0,0,0,0,0,0,-,-
Cc1ccc(CNS(=O)(=O)c2ccc([N+](=O)[O-])cc2)cc1,0,0,12,0,0,0,0,0
Cc1cnc(CNC(=O)c2ccc3sc([C@H]4C[C@H](O)[C@@H](CO)O4)nc3c2)cn1,-,-,10,0,0,0,0,0
O=C(COc1ccccc1)N=C1SC2CS(=O)(=O)CC2N1c1ccc(F)cc1F (stereo not drawn),0,0,10.1,0,0,0,0,0
CC(C)n1nnnc1C1(C)Cn2nccc2C(=O)N1Cc1cccc(C(F)(F)F)c1 (stereo not drawn),-,-,0,0,0,0,-,-
CCCCn1c(N)c(N(CC)C(=O)c2ccccc2F)c(=O)[nH]c1=O,0,0,12,0,0,0,0,0
O=C(CSc1n[nH]c(=O)n1-c1ccccc1)Nc1ccccc1,0,0,15,0,0,0,0,0
Nc1n[nH]c(N)c1N=Nc1ccc(Cl)cc1,0,0,20,14,0,0,0,0

# Compound activity as filed in PubChem BioAssay.
